# Tests used:
# Assay in all cases: SPOT peptide array binding signal intensity (averaged, normalized) (arbitrary units (background-subtracted, floor 0; scale differs between SH3 domains)); higher = stronger binding of the SH3 domain to the peptide
# [1] = biological target: AgAbp1
# In short: (§1)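 GST-SH3 fusions from four yeast species, purified on glutathione Sepharose, were incubated at 10 μg/ml overnight at 4°C on membranes of synthetic 15-mer peptides in which cysteines were replaced with serines. Binding signal is the normalized, background-subtracted spot intensity averaged over replicates, in domain-specific arbitrary units.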
# [2] = biological target: AgBbc1
# In short: as §1
# [3] = biological target: AgBem1-D1
# In short: as §1
# [4] = biological target: AgBzz1-D1
# In short: as §1
# [5] = biological target: AgBzz1-D2
# In short: as §1
# [6] = biological target: AgCyk3
# In short: as §1
# [7] = biological target: AgFus1
# In short: as §1
# [8] = biological target: AgHof1
# In short: as §1
# [9] = biological target: AgHse1
# In short: as §1
# [10] = biological target: AgLsb1
# In short: as §1
# [11] = biological target: AgLsb4
# In short: as §1
# [12] = biological target: AgMyo5
# In short: as §1
# [13] = biological target: AgNbp2
# In short: as §1
# [14] = biological target: AgRvs167
# In short: as §1
# [15] = biological target: AgSho1
# In short: as §1
# [16] = biological target: AgSla1-D1-D2
# In short: as §1
# [17] = biological target: AgSla1-D3
# In short: as §1
# [18] = biological target: CaAbp1-D1
# In short: as §1
# [19] = biological target: CaAbp1-D2
# In short: as §1
# [20] = biological target: CaBbc1
# In short: as §1
# [21] = biological target: CaBem1-D1
# In short: as §1
# [22] = biological target: CaBzz1-D1
# In short: as §1
# [23] = biological target: CaBzz1-D2
# In short: as §1
# [24] = biological target: CaCyk3
# In short: as §1
# [25] = biological target: CaFus1
# In short: as §1
# [26] = biological target: CaHof1
# In short: as §1
# [27] = biological target: CaHse1
# In short: as §1
# [28] = biological target: CaLsb1
# In short: as §1
# [29] = biological target: CaLsb4
# In short: as §1
# [30] = biological target: CaMyo5
# In short: as §1
# [31] = biological target: CaNbp2
# In short: as §1
# [32] = biological target: CaRvs167
# In short: as §1
# [33] = biological target: CaRvs167-3
# In short: as §1
# [34] = biological target: CaSho1
# In short: as §1
# [35] = biological target: CaSla1-D1-D2
# In short: as §1
# [36] = biological target: CaSla1-D3
# In short: as §1
# [37] = biological target: ScAbp1
# In short: as §1
# [38] = biological target: ScBbc1
# In short: as §1
# [39] = biological target: ScBem1-D1
# In short: as §1
# [40] = biological target: ScBzz1-D1
# In short: as §1
# [41] = biological target: ScBzz1-D2
# In short: as §1
# [42] = biological target: ScCyk3
# In short: as §1
# [43] = biological target: ScFus1
# In short: as §1
# [44] = biological target: ScHof1
# In short: as §1
# [45] = biological target: ScHse1
# In short: as §1
# [46] = biological target: ScLsb1
# In short: as §1
# [47] = biological target: ScLsb2
# In short: as §1
# [48] = biological target: ScLsb3
# In short: as §1
# [49] = biological target: ScLsb4
# In short: as §1
# [50] = biological target: ScMyo3
# In short: as §1
# [51] = biological target: ScMyo5
# In short: as §1
# [52] = biological target: ScNbp2
# In short: as §1
# [53] = biological target: ScPex13
# In short: as §1
# [54] = biological target: ScRvs167
# In short: as §1
# [55] = biological target: ScSho1
# In short: as §1
# [56] = biological target: ScSla1-D1-D2
# In short: as §1
# [57] = biological target: ScSla1-D3
# In short: as §1
# [58] = biological target: SpAbp1-D1
# In short: as §1
# [59] = biological target: SpBbc1
# In short: as §1
# [60] = biological target: SpBzz1-D1
# In short: as §1
# [61] = biological target: SpBzz1-D2
# In short: as §1
# [62] = biological target: SpCyk3
# In short: as §1
# [63] = biological target: SpHof1
# In short: as §1
# [64] = biological target: SpHof1-2
# In short: as §1
# [65] = biological target: SpHof1-3
# In short: as §1
# [66] = biological target: SpHse1
# In short: as §1
# [67] = biological target: SpLsb1
# In short: as §1
# [68] = biological target: SpLsb4
# In short: as §1
# [69] = biological target: SpMyo1
# In short: as §1
# [70] = biological target: SpNbp2
# In short: as §1
# [71] = biological target: SpPex13
# In short: as §1
# [72] = biological target: SpRvs167
# In short: as §1
# [73] = biological target: SpSla1-D1-D2
# In short: as §1
# [74] = biological target: SpSla1-D3
# In short: as §1
binder,measurement,setting,value
VAPPPLPNRQLPNLD,SPOT peptide array binding signal intensity,[1],1.5
same,SPOT peptide array binding signal intensity,[2],45.5
same,SPOT peptide array binding signal intensity,[3],16
same,SPOT peptide array binding signal intensity,[4],3
same,SPOT peptide array binding signal intensity,[5],≤ 0
same,SPOT peptide array binding signal intensity,[6],≤ 0
same,SPOT peptide array binding signal intensity,[7],≤ 0
same,SPOT peptide array binding signal intensity,[8],247
same,SPOT peptide array binding signal intensity,[9],51
same,SPOT peptide array binding signal intensity,[10],693
same,SPOT peptide array binding signal intensity,[11],5100
same,SPOT peptide array binding signal intensity,[12],364
same,SPOT peptide array binding signal intensity,[13],≤ 0
same,SPOT peptide array binding signal intensity,[14],952
same,SPOT peptide array binding signal intensity,[15],≤ 0
same,SPOT peptide array binding signal intensity,[16],1.5
same,SPOT peptide array binding signal intensity,[17],≤ 0
same,SPOT peptide array binding signal intensity,[18],≤ 0
same,SPOT peptide array binding signal intensity,[19],5
same,SPOT peptide array binding signal intensity,[20],252
same,SPOT peptide array binding signal intensity,[21],≤ 0
same,SPOT peptide array binding signal intensity,[22],14
same,SPOT peptide array binding signal intensity,[23],4
same,SPOT peptide array binding signal intensity,[24],1
same,SPOT peptide array binding signal intensity,[25],≤ 0
same,SPOT peptide array binding signal intensity,[26],2
same,SPOT peptide array binding signal intensity,[27],569
same,SPOT peptide array binding signal intensity,[28],3.25
same,SPOT peptide array binding signal intensity,[29],4840
same,SPOT peptide array binding signal intensity,[30],2.5
same,SPOT peptide array binding signal intensity,[31],28.5
same,SPOT peptide array binding signal intensity,[32],3100
same,SPOT peptide array binding signal intensity,[33],≤ 0
same,SPOT peptide array binding signal intensity,[34],≤ 0
same,SPOT peptide array binding signal intensity,[35],≤ 0
same,SPOT peptide array binding signal intensity,[36],≤ 0
same,SPOT peptide array binding signal intensity,[37],2
same,SPOT peptide array binding signal intensity,[38],≤ 0
same,SPOT peptide array binding signal intensity,[39],≤ 0
same,SPOT peptide array binding signal intensity,[40],3.5
same,SPOT peptide array binding signal intensity,[41],≤ 0
same,SPOT peptide array binding signal intensity,[42],≤ 0
same,SPOT peptide array binding signal intensity,[43],≤ 0
same,SPOT peptide array binding signal intensity,[44],39.2
same,SPOT peptide array binding signal intensity,[45],10.5
same,SPOT peptide array binding signal intensity,[46],1610
same,SPOT peptide array binding signal intensity,[47],203
same,SPOT peptide array binding signal intensity,[48],8010
same,SPOT peptide array binding signal intensity,[49],4010
same,SPOT peptide array binding signal intensity,[50],321
same,SPOT peptide array binding signal intensity,[51],208
same,SPOT peptide array binding signal intensity,[52],≤ 0
same,SPOT peptide array binding signal intensity,[53],1660
same,SPOT peptide array binding signal intensity,[54],2740
same,SPOT peptide array binding signal intensity,[55],≤ 0
same,SPOT peptide array binding signal intensity,[56],≤ 0
same,SPOT peptide array binding signal intensity,[57],≤ 0
same,SPOT peptide array binding signal intensity,[58],8
same,SPOT peptide array binding signal intensity,[59],≤ 0
same,SPOT peptide array binding signal intensity,[60],176
same,SPOT peptide array binding signal intensity,[61],≤ 0
same,SPOT peptide array binding signal intensity,[62],5
same,SPOT peptide array binding signal intensity,[63],≤ 0
same,SPOT peptide array binding signal intensity,[64],11.5
same,SPOT peptide array binding signal intensity,[65],31
same,SPOT peptide array binding signal intensity,[66],71.5
same,SPOT peptide array binding signal intensity,[67],1020
same,SPOT peptide array binding signal intensity,[68],5980
same,SPOT peptide array binding signal intensity,[69],461
same,SPOT peptide array binding signal intensity,[70],≤ 0
same,SPOT peptide array binding signal intensity,[71],≤ 0
same,SPOT peptide array binding signal intensity,[72],3250
same,SPOT peptide array binding signal intensity,[73],≤ 0
same,SPOT peptide array binding signal intensity,[74],≤ 0
FYNRTAFQLPGDARV,SPOT peptide array binding signal intensity,[1],1.5
same,SPOT peptide array binding signal intensity,[2],0.5
same,SPOT peptide array binding signal intensity,[3],≤ 0
same,SPOT peptide array binding signal intensity,[4],39.5
same,SPOT peptide array binding signal intensity,[5],39
same,SPOT peptide array binding signal intensity,[6],2
same,SPOT peptide array binding signal intensity,[7],12
same,SPOT peptide array binding signal intensity,[8],12.2
same,SPOT peptide array binding signal intensity,[9],18
same,SPOT peptide array binding signal intensity,[10],1140
same,SPOT peptide array binding signal intensity,[11],≤ 0
same,SPOT peptide array binding signal intensity,[12],9.5
same,SPOT peptide array binding signal intensity,[13],≤ 0
same,SPOT peptide array binding signal intensity,[14],1.83
same,SPOT peptide array binding signal intensity,[15],≤ 0
same,SPOT peptide array binding signal intensity,[16],1
same,SPOT peptide array binding signal intensity,[17],1
same,SPOT peptide array binding signal intensity,[18],7
same,SPOT peptide array binding signal intensity,[19],≤ 0
same,SPOT peptide array binding signal intensity,[20],3
same,SPOT peptide array binding signal intensity,[21],16
same,SPOT peptide array binding signal intensity,[22],37.5
same,SPOT peptide array binding signal intensity,[23],30.5
same,SPOT peptide array binding signal intensity,[24],5
same,SPOT peptide array binding signal intensity,[25],21.5
same,SPOT peptide array binding signal intensity,[26],0.5
same,SPOT peptide array binding signal intensity,[27],2
same,SPOT peptide array binding signal intensity,[28],410
same,SPOT peptide array binding signal intensity,[29],≤ 0
same,SPOT peptide array binding signal intensity,[30],13.5
same,SPOT peptide array binding signal intensity,[31],22
same,SPOT peptide array binding signal intensity,[32],≤ 0
same,SPOT peptide array binding signal intensity,[33],3.5
same,SPOT peptide array binding signal intensity,[34],11.5
same,SPOT peptide array binding signal intensity,[35],≤ 0
same,SPOT peptide array binding signal intensity,[36],≤ 0
same,SPOT peptide array binding signal intensity,[37],2.5
same,SPOT peptide array binding signal intensity,[38],3.5
same,SPOT peptide array binding signal intensity,[39],0.5
same,SPOT peptide array binding signal intensity,[40],22
same,SPOT peptide array binding signal intensity,[41],36
same,SPOT peptide array binding signal intensity,[42],20
same,SPOT peptide array binding signal intensity,[43],≤ 0
same,SPOT peptide array binding signal intensity,[44],≤ 0
same,SPOT peptide array binding signal intensity,[45],61.5
same,SPOT peptide array binding signal intensity,[46],554
same,SPOT peptide array binding signal intensity,[47],843
same,SPOT peptide array binding signal intensity,[48],≤ 0
same,SPOT peptide array binding signal intensity,[49],≤ 0
same,SPOT peptide array binding signal intensity,[50],40
same,SPOT peptide array binding signal intensity,[51],12.5
same,SPOT peptide array binding signal intensity,[52],≤ 0
same,SPOT peptide array binding signal intensity,[53],≤ 0
same,SPOT peptide array binding signal intensity,[54],≤ 0
same,SPOT peptide array binding signal intensity,[55],1
same,SPOT peptide array binding signal intensity,[56],≤ 0
same,SPOT peptide array binding signal intensity,[57],1
same,SPOT peptide array binding signal intensity,[58],≤ 0
same,SPOT peptide array binding signal intensity,[59],0.5
same,SPOT peptide array binding signal intensity,[60],86

# — the supplement of paper PMC4466140
